CBX7 AlphaScr: blocks human CBX7 binding to H3K27me3 peptide; 1.1% of 66,000 active; AlphaScreen His6-CBX7 / biotin-H3K27me3 peptide binding; active compounds read low; O95931; normalised signal (fraction of DMSO) (no concentration beside the values); in the data active = normalised signal below about 0.5
Target sequence (O95931 whole entry, looked up): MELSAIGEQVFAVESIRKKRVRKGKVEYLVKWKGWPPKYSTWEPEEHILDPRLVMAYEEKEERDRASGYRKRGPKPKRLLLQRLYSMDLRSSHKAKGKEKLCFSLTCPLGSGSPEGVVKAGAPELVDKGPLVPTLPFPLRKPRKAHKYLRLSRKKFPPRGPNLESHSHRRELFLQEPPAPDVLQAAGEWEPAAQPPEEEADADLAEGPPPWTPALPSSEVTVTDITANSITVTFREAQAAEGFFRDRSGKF
Of the large screens only hits and unclear results are named; the others gave an inactive call; ! = a repeat was not active. Shown is part of a subset that was picked to be rich in hits.

Cc1ccccc1NC(=O)c1ccc(F)c(S(=O)(=O)N2CCN(c3ccccc3)CC2)c1	none
COc1ccc(S(=O)(=O)N2CC=C(C(=O)Nc3c(C)cccc3C)CC2)cc1	none
Cc1nnc(NC(=O)c2ccc(S(=O)(=O)N3CCCc4ccccc43)cc2)o1	CBX7 AlphaScr 0.034
Cc1nnc(NC(=O)c2ccc(S(=O)(=O)N(C)C)cc2)o1	CBX7 AlphaScr 0.0121
COc1ccccc1C1(C)CCc2oc3ccc(C)cc3c2-c2oc(C)cc21 (stereo unspecified)	none
Cc1ccc(NC2c3ncccc3C(=O)N2Cc2ccc(F)cc2)cc1 (stereo unspecified)	CBX7 AlphaScr 0.44
COc1ccccc1Nc1nc(-c2c(C)nc3ccccn23)cs1	none
COc1ccc(CCNc2oc(COc3ccc(F)cc3)nc2C#N)cc1OC	none
CCOC(=O)c1cnc2ccc(OCC)cc2c1N1CCN(c2ccccc2)CC1	none
COc1ccccc1OCc1nc(C#N)c(NCCc2ccccc2)o1	none
CC1CCN(c2c(NCc3ccc(C(=O)Nc4ccc(Cl)cc4)cc3)c(=O)c2=O)CC1	none
Cc1ccccc1OCc1nc(C#N)c(NCc2ccc3c(c2)OCO3)o1	none
Cc1ccc(S(=O)(=O)C2(C(=O)Nc3cccc(Cl)c3)CC2)cc1	none
CCN1CCCC1CNC(=O)c1cn(CC(C)C)c(=O)c2c1c1ccccc1n2C (stereo unspecified)	none
N#Cc1nc(COc2ccccc2Cl)oc1NCCCn1ccnc1	CBX7 AlphaScr 0
Cc1cccn2c(NC(=O)c3ccc(Cl)cc3)c(-c3cccs3)nc12	none
COc1ccc(-c2cn(-c3ccccc3)c(SCC(=O)Nc3ccc(F)cc3)n2)cc1OC	none
Cc1c(C(=O)NCc2ccccn2)oc2ccc(S(=O)(=O)N3CCC4(CC3)OCCO4)cc12	CBX7 AlphaScr 0.43
CCOc1cc2c(cc1OCC)C1C(C(=O)Nc3ccccc3C)c3ccccc3C(=O)N1CC2 (stereo unspecified)	none
Cc1ccc(CCNC(=O)C(NS(=O)(=O)c2ccc3nc(C)sc3c2)C(C)C)cc1 (stereo unspecified)	none
Cc1ccc(NC(=O)C2(N(C)C(=O)Cc3nc(N)n[nH]3)CCCCC2)cc1	none
Cc1cccc(CCNC(=O)CC2Sc3ccccc3NC2=O)c1 (stereo unspecified)	none
O=C(Cn1cc(S(=O)(=O)c2ccccc2)c(=O)c2cc(F)ccc21)Nc1ccc(F)cc1	none
CCCN1CCCc2cc(CN(CCCN3CCOCC3)C(=O)Nc3ccc(OCC)cc3)ccc21	none
Cc1ccccc1Cc1c(C)nc2c(C(=O)NCC3CCCO3)cnn2c1C (stereo unspecified)	none
O=C(Nc1nnc(-c2ccc(F)cc2)o1)c1ccc(S(=O)(=O)N2CCOCC2)cc1	CBX7 AlphaScr 0.00366
Cc1cccc(NC(=O)CSc2nnc(CNC(=O)COc3ccc(Cl)cc3)o2)c1C	none
c1ccc(-c2nc(-c3cccnc3)[nH]c2-c2ccccc2)cc1	CBX7 AlphaScr 0.308!
Cc1cccc(Cc2c(C)nc3c(C(=O)NCc4ccc(F)cc4)cnn3c2C)c1	none
CN(Cc1ccccc1)c1oc(COc2ccc(Cl)cc2)nc1C#N	CBX7 AlphaScr 0.484
CCN(C(=O)c1ccc2c(=O)n3c(nc2c1)CCCCC3)c1ccccc1	none
COc1ccc(OC)c(CNC(=O)CCCOc2cc(=O)n(C)c3ccccc23)c1	none
Cc1ccc2nc(-c3ccccn3)c(Nc3ccc(C(C)C)cc3)n2c1	none
O=C(O)c1nn2c(C(F)(F)F)cc(-c3ccc(Cl)c(Cl)c3)nc2c1Br	none

High-throughput results (PubChem BioAssay)
